Active and inactive are the calls of the source. No rule for the calls is given here.

A short description of the assay: P. aeruginosa biofilm formation inhibitors, primary screen, strain PAO1, LB-PBS medium, absorbance 600 nm (AID 1176). Also: test concentration not given here. The settings on record: P. aeruginosa PAO1 growth/biofilm, A600, 12 h; higher = more signal.
As to `COc1ccc(C(=O)Nc2ccc(CN3C(=O)[C@]4(O[C@H](CC(=O)N(CCO)Cc5ccccc5)[C@@H]([Si](C)(C)c5ccc(OC)cc5)[C@@H]4C)c4ccccc43)cc2)cc1`, the z-score is 0.671 (inactive).
With `Cc1ccc(S[C@]2(C(=O)NC(C)C)CC(=O)N(Cc3ccccc3)[C@@H]2c2ccc(CO)cc2I)cc1`, the z-score is 0.003 (inactive).
With `C=C(CCCC)C(=O)CC[C@@H](OC(C)=O)c1ccc(OCCO)cc1` the figure was 1.07 (inactive).
With `COC(=O)[C@@]1(Cc2ccc(F)cc2)[C@H]2c3cc(C(=O)N4CCCC4)n(CCc4c[nH]c5cc(F)ccc45)c3C[C@H]2CN1C(=O)c1ccccc1` the figure was -0.815 (inactive); with `C=CCN1C(=O)[C@]2(O[C@H](CCO)[C@@H]([Si](C)(C)c3ccc(OC)cc3)[C@@H]2C)c2cc(N3C(=O)c4ccccc4Oc4ccccc43)ccc21`, 0.106 (inactive).
With `COC(=O)C(CC#Cc1ccc2c(c1)[C@]1(C(=O)N2)[C@H](c2ccc(OCCO)cc2)N2[C@H](c3ccccc3)[C@H](c3ccccc3)OC(=O)[C@H]2[C@@H]1C(N)=O)C(=O)OC` the figure was 2.88 (inactive); with `CC(C)N1C(=O)[C@@]2(Cc3ccccc31)c1ccccc1C(=O)N(Cc1ccccc1C(F)(F)F)[C@H]2c1ccc(CO)cc1`, 0.146 (inactive); with `C=C(C(=O)CC[C@@H](OC(=O)c1ccccc1-c1ccccc1C(=O)O)c1ccc(OCCO)cc1)C(C)C`, 0.85 (inactive).
Consider `COc1ccc(CCNC(=O)[C@@]2(C)c3ccccc3C(=O)N(Cc3ccc(OC(F)(F)F)cc3)[C@H]2c2ccc(CO)cc2)cc1`, for which the z-score was 1.05 (inactive).
